In ChEMBL document CHEMBL4513216, “Probing the Open Global Health Chemical Diversity Library for Multistage-Active Starting Points for Next-Generation Antimalarials” (ACS Infect Dis, 2020):
Out of some 65,000 compounds screened, about 2,100 (3.2%) showed an effect of 50% or more. The median lay at about -52%. This excerpt belongs to a sample that is enriched for strong results.

System: Plasmodium falciparum
Test: Screen against P. falciparum Asexual Blood Stage (ABS), at 5uM
Assay type: functional, Dd2
Conditions: tested at 5 uM

Compared with `Cc1nccc(N[C@H]2CN(CC(C)(C)N3CCOCC3)C[C@@H]2C2CC2)n1`, `Cc1cc(N[C@H]2CN(CC(C)(C)N3CCOCC3)C[C@@H]2C2CC2)ncn1` is lower in INHIBITION: 63.5% for the first, 48.9% for the second.

Going from `N#CC1(C(=O)N2C[C@H](Nc3ncccn3)[C@@H](C3CC3)C2)CCOCC1` to `CC(C)(CN1C[C@H](Nc2ncccn2)[C@@H](C2CC2)C1)N1CCOCC1`, the INHIBITION rises from -92.4% to 50.5%.

First: Cc1nccc(N[C@H]2CN(CCS(C)(=O)=O)C[C@@H]2C2CC2)n1
Second: CCS(=O)(=O)N[C@H]1CN(CC(C)(C)N2CCOCC2)C[C@@H]1C1CC1
The INHIBITION of the first is lower: -88.4% for the first, -11.1% for the second.

Compared with `Cc1ccc(NC2CCN(C(=O)COCC3CC3)CC2)nn1`, `O=C(Cc1ccc2c(c1)CCO2)N1CCCC1c1noc(C2CC2)n1` (configuration not stated) is lower in INHIBITION: -61.2% for the first, -67.5% for the second.

First: CN(C)c1ccc(C(=O)N2CCCC(n3cccn3)C2)cn1 (configuration not stated)
Second: CC(Cn1cccn1)NC(=O)NCc1ccc(OC2CCCC2)nc1 (configuration not stated)
The INHIBITION of the first is lower: -240% for the first, -90.4% for the second.

First: C/N=C1/c2cc3cc(OC)ccc3n2CCN1Cc1ccccc1
Second: COc1ccc(-n2ccc(C(=O)NCCN3CCC(C)CC3)n2)cc1
The INHIBITION of the first is higher: 25.3% for the first, -1.58% for the second.

Compared with `CCC(CN1CCCC1)n1cncc1-c1cnn(-c2ccc(F)cc2)c1` (configuration not stated), `CCC(CN1CCCC1)n1cncc1-c1cnn(-c2ccccc2)c1` (configuration not stated) is higher in INHIBITION: 43% for the first, 56.2% for the second.

Going from `CCC(CN1CCOCC1)n1cncc1-c1ccc2c(c1)CCCN2C` (configuration not stated) to `O=C(NCCN1CCCCC1)c1ccn(-c2ccc(F)cc2)n1`, the INHIBITION rises from 31.4% to 46.1%.

Compared with `Cc1ccc(CN2CCc3nnc(COCCN(C)C)n3CC2)o1`, `COc1ccc(-n2ccc(C(=O)NCCN3CCCC(C)C3)n2)cc1` (configuration not stated) is higher in INHIBITION: -116% for the first, 7.72% for the second.

First: O=C(O)c1cc(-c2ccoc2)cc(S(=O)(=O)NC2CC2)c1
Second: CN(C)c1ccc(-c2cc(C(=O)O)cc(S(=O)(=O)NC3CC3)c2)cc1
The INHIBITION of the first is lower: -132% for the first, 57.2% for the second.

First: O=C(O)c1cc(-c2ccc3c(c2)OCO3)cc(S(=O)(=O)NC2CC2)c1
Second: CN(Cc1ccccc1)S(=O)(=O)N1C[C@@H](C(=O)O)[C@H](C2CC2)C1
The INHIBITION of the first is higher: -33.6% for the first, -76.5% for the second.

Compared with `Cc1cccc(NC2CCc3c2[nH]c(=O)n(C2CCCCC2)c3=O)c1C` (configuration not stated), `C[C@@H]1CCC[C@H](C)N1CC(=O)N1CCc2[nH]c(-c3ccccc3)nc2C1` is lower in INHIBITION: -28.8% for the first, -64.1% for the second.

First: CN(Cc1cccnc1)[C@@H]1CN(Cc2cnn(C)c2)[C@@H]2CCCO[C@H]12
Second: CN(Cc1ccccc1)S(=O)(=O)N1C[C@H](C2CC2)[C@@H](N)C1
The INHIBITION of the first is lower: -11.9% for the first, 58% for the second.

Going from `CC(=O)N[C@H]1CN(S(=O)(=O)N(C)Cc2ccccc2)C[C@@H]1C1CC1` to `CCC[C@H]1CN(S(=O)(=O)N(C)Cc2ccccc2)C[C@@H]1N`, the INHIBITION rises from -59.7% to 68.1%.

Going from `N[C@H]1CN(S(=O)(=O)c2ccccc2)C[C@@H]1C1CC1` to `N[C@H]1CN(S(=O)(=O)Cc2ccccc2)C[C@@H]1C1CC1`, the INHIBITION rises from -0.57% to 55.5%.

Compared with `CN(Cc1ccc(F)cc1)S(=O)(=O)N1CCOCC1`, `CC1CCN(CCNC(=O)c2ccn(-c3ccc(F)cc3)n2)CC1` is higher in INHIBITION: -118% for the first, 60.9% for the second.

First: CC(C)[C@@H]1CN(S(=O)(=O)Cc2ccccc2)C[C@H]1C(=O)O
Second: CCC[C@H]1CN(S(=O)(=O)c2ccccc2)C[C@@H]1N
The INHIBITION of the first is lower: -80.4% for the first, 16.5% for the second.

Going from `CO[C@H]1C[C@@H](O)C12CCN(C(=O)CCCOc1ccccc1)CC2` to `CC1CCN(CCNC(=O)c2ccn(-c3ccccc3)n2)CC1`, the INHIBITION rises from -224% to 24%.

Going from `Cc1nc(Oc2ccccc2Cl)sc1C(=O)O` to `CC1CCCCN1CCNC(=O)c1ccn(-c2ccccc2)n1` (configuration not stated), the INHIBITION rises from -103% to 22%.

Going from `CC1CCCN(CCNC(=O)c2ccn(-c3cccc(F)c3)n2)C1` (configuration not stated) to `CC1CCCN(CCNC(=O)c2ccn(-c3ccc(F)cc3)n2)C1` (configuration not stated), the INHIBITION falls from 68% to 50.2%.

First: CC1CCCCN1CCNC(=O)c1ccn(-c2cccc(F)c2)n1 (configuration not stated)
Second: CC1CCCCN1CCNC(=O)c1ccn(-c2ccc(F)cc2)n1 (configuration not stated)
The INHIBITION of the first is higher: 64.3% for the first, 34.6% for the second.

Going from `Cc1cc(C(=O)NCCN2CCCC(C)C2)nn1C` (configuration not stated) to `CC1CCCN(CCNC(=O)c2ccn(-c3ccccc3)n2)C1` (configuration not stated), the INHIBITION rises from -67.5% to 50.8%.

Compared with `O=C(NCCn1cccn1)c1ccn(-c2cccc(F)c2)n1`, `CCOc1ccc(N2CCCN=C2NC(=O)c2cccc(C)c2)cc1` is lower in INHIBITION: -67.5% for the first, -77.5% for the second.

Compared with `COCC(=O)N(C)Cc1ccc(F)c(F)c1`, `CCOc1nnc(CN(CC)CC(=O)Nc2c(F)cccc2F)s1` is higher in INHIBITION: -52.4% for the first, -13.5% for the second.

Compared with `C=C(C)COc1cccc(C(=O)NC(C)c2nnn[nH]2)c1` (configuration not stated), `CC(C)NC(=O)[C@H]1C[C@@H]2[C@@H](C1)OCCN2Cc1cccs1` is higher in INHIBITION: -109% for the first, -20.5% for the second.

Going from `Cc1cc(C(=O)N2CCc3nc(N4CCOCC4)nc(C)c3C2)c(C)o1` to `O=C(NCCc1cccs1)[C@]12COC[C@H]1CN(Cc1ccncc1)C2`, the INHIBITION rises from -39.6% to -31%.
